Inconclusive results are not listed. Calls of active or inactive are those of the source.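 The calls were made as follows, unless noted: active = percent response above a set limit, the screen-wide mean plus 3 SD (cut at about 130% in these data); inactive = the rest.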
Columns and labels:
[1] = yeast TOR pathway RPL19A-GFP modulators, primary screen, cell-based, S. cerevisiae, multiplex flow cytometry (AID 1862; in the data active = percent of DMSO control GFP below about 86%;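 also: lower values mimic rapamycin by blocking the RPL19A rise seen in DMSO cells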); conditions: S. cerevisiae RPL19A-GFP strain, flow cytometry fluorescence, 3 h; at 10 µM; stronger effect = lower value
[2] = modulators of MEP2-GFP levels in yeast, primary screen, S. cerevisiae, multiplex flow cytometry (AID 1867;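 active = GFP response, as percent of the DMSO control, above the screen-wide mean plus 3 SD, about 139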;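 also: median GFP channel fluorescence of barcode-gated MEP2-GFP cells measured by flow cytometry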); conditions: S. cerevisiae MEP2-GFP strain, 3 h, at 10 µM, stronger effect = higher value, 100% means same as DMSO wells
[3] = modulators of CIT2-GFP expression in yeast, primary screen, S. cerevisiae, GFP fusion, multiplex flow cytometry (AID 1870); conditions: 3 h, at 10 µM, stronger effect = higher value;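 also: barcoded CIT2-GFP strain pooled with four other GFP strains with rapamycin as positive control; median GFP fluorescence per well over plate mean of DMSO wells so 100% = DMSO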
[4] = modulators of LAP4-GFP expression in yeast, primary screen, S. cerevisiae, multiplex flow cytometry (AID 1873;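 active = GFP signal, as percent of the solvent control, above the screen mean plus 3 SD, about 149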); conditions: 3 h, at 10 µM, stronger effect = higher value
[5] = inhibitors of CD8+ T cell-vesicle binding, pilot screen, LFA-1/ICAM-1 modulator project, MLPCN validation set, flow cytometry (AID 2523;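 active = response below a set limit, under 55% cells CD8-positive and vesicle-bound, and CD8 cells' 90th-percentile brightness under 279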;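 as to vesicle binding response: mean PE anti-B7-1 fluorescence of CD8+ cells relative to row control; 100% = QL9-loaded vesicles with DMSO vehicle in the same plate row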); conditions: 2C mouse CD8+ T cells, at 7 µM, stronger effect = lower value; double positive events: measured here: CD8+/vesicle+ event percentage
[6] = target: Integrin beta-1 (Homo sapiens) + Integrin alpha-4 (Homo sapiens) (UniProt P13612+P05556); test: inhibition of HUTS-21 binding to VLA-4, pilot screen, VLA-4 allosteric modulator project, U937 cells, HUTS-21 mAb, flow cytometry, validation set (AID 2674;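 active = inhibition above 50%, about 3 SD of the validation set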;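 also: antibody binding induced by the VLA-4 ligand LDV present at three times its Kd; 0% = LDV ligand with antibody and no compound and 100% = antibody without LDV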); conditions: HUTS-21 LIBS mAb binding, at 6.7 µM, stronger effect = higher value, binding induced by LDV ligand
[7] = superoxide lowering in aged yeast cells, pilot screen, validation compound set (AID 2706;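 active = superoxide response below 65% of plate, a cut near 3 SD across the whole screen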;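 also: yeast exposed to compound for one week at 30 degrees C before staining; 100% = mean of all compound wells on the same plate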); conditions: S. cerevisiae aging, superoxide DHE fluorescence; at 10 µM, stronger effect = lower value
[8] = target: Beta-adrenergic receptor kinase 1 (Homo sapiens) (UniProt P25098); test: GRK2 binders displacing RNA aptamer, biochemical, validation, human GRK2, bead flow cytometry (AID 488806;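 active = aptamer binding inhibition above 30%, about 3 SD of noise from non-fluorescent compounds; inactive = inhibition at or below 30%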); conditions: bead-bound GRK2, FAM-aptamer displacement, at 10 µM, stronger effect = higher value
[9] = target: Beta-2 adrenergic receptor (Homo sapiens) (UniProt P07550); test: beta2AR agonists driving receptor internalization, pilot screen, cell-based, FAP fluorogen, flow cytometry, validation set (AID 504459;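 active = percent response above 42, roughly 3 SD of non-fluorescent test compounds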;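 also: agonist-driven loss of surface beta2AR via internalization measured by FAP dye flow cytometry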); conditions: Am2.2-beta2AR cells, FAP surface receptor flow cytometry; at 10 µM; stronger effect = higher value
[10] = target: AP-2 complex subunit beta (Homo sapiens) (UniProt P63010); test: inhibitors of arrestin peptide binding to AP2, pilot screen, biochemical, validation set, GST-AP2 beads, flow cytometry (AID 504541;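 active = inhibition above 54%, about 3 SD of non-fluorescent compounds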;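 also: AP2 carries R879A mutation and is captured from E. coli lysate; bead-bound FITC arrestin peptide fluorescence measuring arrestin peptide binding to AP2; 0% = DMSO wells and 100% = excess unlabeled arrestin peptide control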); conditions: FITC arrestin peptide, at 10 µM, stronger effect = higher value, AP2 beta2 appendage fragment, R879A mutant
[11] = yeast V-ATPase proton transport modulators, S. cerevisiae, pHLuorin, HTS validation (AID 504600; in the data active = response above about 15%;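 also: plate controls were DMSO for no effect and reference compound for full effect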); conditions: S. cerevisiae pHLuorin cytosolic pH, at 10 µM, stronger effect = higher value
[12] = tested on: anti-desmoglein-3 scFv antibody binding to human DSG3; test: inhibitors of anti-DSG3 scFv binding to DSG3, pilot screen, biochemical, validation compound set, bead-based, flow cytometry (AID 588368;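 active = binding below the plate cutoff, the plate median minus 3 SD, with a reading above zero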;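 also: signal is the median channel fluorescence of bead-bound GFP antibody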); conditions: Protein G beads, DSG3-Fc, scFv-GFP binding, at 10 µM, stronger effect = lower value
[13] = inhibitors of fungal efflux pumps CDR1, CDR2, MDR1, pilot screen, validation compound set, multiplex, phenotypic (AID 588506;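 active = efflux inhibition above 0.42, the validation set average plus 4 SD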;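 also: Nile Red retained in cells so higher fluorescence means more efflux inhibition; 0 = negative control wells and 1 = enniatin B 25 µM full block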); conditions: S. cerevisiae pump-expressing triplex, Nile Red efflux flow cytometry; at 10 µM; stronger effect = higher value; the pumps come from Candida albicans
[14] = target: ATP-binding cassette sub-family B member 6 (Homo sapiens) (UniProt Q9NP58); test: ABCB6 transporter inhibitors, pilot screen, K562-ABCB6 cells, flow cytometry, validation set (AID 588550;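 active = inhibition above the screen-wide mean plus 3 SD, about 51%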;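 also: 0% = DMSO wells and 100% = benzethonium chloride 70 µM positive control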); conditions: K562-ABCB6 porphyrin accumulation, 1 h, at 10 µM, stronger effect = higher value
[15] = promoters of myeloid differentiation in arrested cells, primary screen, cell-based, GFP/MAC1 double positive, flow cytometry, validation set (AID 588685;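 active = differentiation response of at least 50%, scaled between solvent and reference control, from cells with both markers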;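 also: compound exposure lasts four days before antibody staining and flow analysis; 0% = DMSO wells and 100% = 5 µM fulvestrant positive control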); conditions: ER-HoxA9 marrow cells, stronger effect = higher value, normalized: vehicle 0, fulvestrant 100
[16] = modulators of AGP1-GFP expression in yeast TOR pathway, primary screen, cell-based, multiplex flow cytometry, S. cerevisiae (AID 1887;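 active = GFP signal above the screen-wide mean plus 3 SD, that is over about 124.5% of the solvent control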;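 also: AGP1-GFP fusion strain of S. cerevisiae within a five-strain barcoded multiplex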); conditions: 3 h, at 10 µM, stronger effect = higher value
[17] = RPL19A-GFP modulators, yeast TOR pathway, confirmation, cell-based, S. cerevisiae, flow cytometry, cherry picks, mother/daughter gates (AID 2270;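 active = GFP response below 50% of the DMSO control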); conditions: S. cerevisiae RPL19A-GFP strain, 3 h, at 10 µM, stronger effect = lower value, 100 = same GFP as DMSO wells
[18] = LAP4-GFP expression modulators in yeast, confirmation, cell-based, cherry picks, flow cytometry, mother/daughter gates (AID 2271;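 active = GFP response above 150% of the DMSO control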;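 also: ratio of sample to DMSO plate mean so 100% equals DMSO level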); conditions: S. cerevisiae LAP4-GFP strain, 3 h, at 10 µM, stronger effect = higher value, 100 means same as DMSO control
[19] = modulators of MEP2-GFP levels in yeast, confirmation, S. cerevisiae, flow cytometry GFP, cherry picks (AID 2272;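 active = GFP response above 150% of the DMSO control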;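 also: ratio of well signal to plate DMSO mean so 100% equals DMSO level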); conditions: S. cerevisiae MEP2-GFP strain, 3 h, at 10 µM, stronger effect = higher value
[20] = modulators of CIT2-GFP expression in yeast, confirmation, S. cerevisiae, GFP fusion, cherry picks, mother/daughter gates (AID 2274;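 active = GFP response above 150% of the DMSO level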); conditions: S. cerevisiae CIT2-GFP strain, flow cytometry, 3 h, at 10 µM, stronger effect = higher value
[21] = measured here: daughter cell gate
[22] = measured here: mother cell gate

ATP-binding cassette sub-family B member 6 (Homo sapiens), sequence (Q9NP58 whole entry, looked up): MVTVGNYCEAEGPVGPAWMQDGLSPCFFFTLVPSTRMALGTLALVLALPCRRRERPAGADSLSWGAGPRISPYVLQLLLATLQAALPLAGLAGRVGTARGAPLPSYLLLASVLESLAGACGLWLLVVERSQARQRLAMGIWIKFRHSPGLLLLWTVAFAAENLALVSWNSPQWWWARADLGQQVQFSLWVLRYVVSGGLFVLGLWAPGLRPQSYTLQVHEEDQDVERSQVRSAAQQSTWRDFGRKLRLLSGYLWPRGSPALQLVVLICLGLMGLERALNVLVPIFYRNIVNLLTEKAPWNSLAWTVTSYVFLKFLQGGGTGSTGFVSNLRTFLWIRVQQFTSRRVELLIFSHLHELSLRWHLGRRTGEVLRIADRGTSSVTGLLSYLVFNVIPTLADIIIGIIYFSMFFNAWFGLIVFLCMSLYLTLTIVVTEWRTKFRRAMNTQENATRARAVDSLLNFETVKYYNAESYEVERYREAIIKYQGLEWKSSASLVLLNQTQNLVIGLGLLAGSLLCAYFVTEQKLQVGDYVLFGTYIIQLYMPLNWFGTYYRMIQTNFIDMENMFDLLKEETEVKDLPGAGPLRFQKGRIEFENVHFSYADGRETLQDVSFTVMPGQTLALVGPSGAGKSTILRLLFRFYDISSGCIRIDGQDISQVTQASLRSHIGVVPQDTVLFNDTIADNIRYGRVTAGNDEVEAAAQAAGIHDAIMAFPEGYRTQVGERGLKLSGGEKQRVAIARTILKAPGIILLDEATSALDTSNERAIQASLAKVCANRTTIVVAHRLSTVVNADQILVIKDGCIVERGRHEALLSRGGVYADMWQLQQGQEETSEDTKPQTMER
Beta-adrenergic receptor kinase 1 (Homo sapiens), sequence (P25098 whole entry, looked up): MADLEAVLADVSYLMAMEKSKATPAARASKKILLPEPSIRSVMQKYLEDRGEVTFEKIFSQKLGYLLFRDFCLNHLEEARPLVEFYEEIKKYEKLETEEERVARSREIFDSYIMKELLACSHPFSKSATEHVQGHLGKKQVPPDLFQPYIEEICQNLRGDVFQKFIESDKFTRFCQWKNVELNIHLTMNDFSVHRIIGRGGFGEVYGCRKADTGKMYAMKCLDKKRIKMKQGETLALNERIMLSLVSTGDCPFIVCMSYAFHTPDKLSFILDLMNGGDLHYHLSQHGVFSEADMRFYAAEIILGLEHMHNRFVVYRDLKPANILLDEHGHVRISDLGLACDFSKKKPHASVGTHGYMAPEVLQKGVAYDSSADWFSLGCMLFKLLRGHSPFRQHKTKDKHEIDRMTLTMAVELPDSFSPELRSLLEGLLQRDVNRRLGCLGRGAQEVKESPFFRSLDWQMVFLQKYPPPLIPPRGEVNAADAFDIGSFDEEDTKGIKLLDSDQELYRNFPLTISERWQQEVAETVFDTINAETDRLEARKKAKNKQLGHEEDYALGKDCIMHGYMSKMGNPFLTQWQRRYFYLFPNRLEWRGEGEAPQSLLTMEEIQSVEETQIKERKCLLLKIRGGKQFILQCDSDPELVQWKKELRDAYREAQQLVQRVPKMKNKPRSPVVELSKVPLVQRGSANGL
AP-2 complex subunit beta (Homo sapiens), sequence (P63010 whole entry, looked up, the tested form may be a part, one chain of several): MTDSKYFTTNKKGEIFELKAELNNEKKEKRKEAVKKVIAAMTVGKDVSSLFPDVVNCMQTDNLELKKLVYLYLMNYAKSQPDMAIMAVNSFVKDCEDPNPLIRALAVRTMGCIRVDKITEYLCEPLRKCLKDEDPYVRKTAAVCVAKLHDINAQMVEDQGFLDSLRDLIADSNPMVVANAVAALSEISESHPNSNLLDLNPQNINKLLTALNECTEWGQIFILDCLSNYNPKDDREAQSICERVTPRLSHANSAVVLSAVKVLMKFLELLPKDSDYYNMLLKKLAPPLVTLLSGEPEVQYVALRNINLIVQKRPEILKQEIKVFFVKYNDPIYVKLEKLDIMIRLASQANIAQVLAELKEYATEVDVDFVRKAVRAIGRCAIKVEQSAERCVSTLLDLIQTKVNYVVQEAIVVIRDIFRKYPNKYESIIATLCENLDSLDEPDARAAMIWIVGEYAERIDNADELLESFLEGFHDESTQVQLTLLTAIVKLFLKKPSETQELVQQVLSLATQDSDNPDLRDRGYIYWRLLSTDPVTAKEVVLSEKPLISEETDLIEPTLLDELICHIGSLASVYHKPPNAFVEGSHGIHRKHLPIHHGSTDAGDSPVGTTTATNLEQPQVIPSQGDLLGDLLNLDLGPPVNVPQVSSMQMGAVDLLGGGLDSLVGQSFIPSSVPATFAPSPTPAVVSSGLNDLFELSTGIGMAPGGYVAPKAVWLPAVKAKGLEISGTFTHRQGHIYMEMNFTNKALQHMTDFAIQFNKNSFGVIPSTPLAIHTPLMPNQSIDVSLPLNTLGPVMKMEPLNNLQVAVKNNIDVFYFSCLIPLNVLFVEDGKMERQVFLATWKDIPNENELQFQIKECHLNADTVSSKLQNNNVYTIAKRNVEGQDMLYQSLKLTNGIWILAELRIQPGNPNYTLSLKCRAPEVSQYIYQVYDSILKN
Integrin beta-1 (Homo sapiens) + Integrin alpha-4 (Homo sapiens), sequence (P05556 whole entry, looked up): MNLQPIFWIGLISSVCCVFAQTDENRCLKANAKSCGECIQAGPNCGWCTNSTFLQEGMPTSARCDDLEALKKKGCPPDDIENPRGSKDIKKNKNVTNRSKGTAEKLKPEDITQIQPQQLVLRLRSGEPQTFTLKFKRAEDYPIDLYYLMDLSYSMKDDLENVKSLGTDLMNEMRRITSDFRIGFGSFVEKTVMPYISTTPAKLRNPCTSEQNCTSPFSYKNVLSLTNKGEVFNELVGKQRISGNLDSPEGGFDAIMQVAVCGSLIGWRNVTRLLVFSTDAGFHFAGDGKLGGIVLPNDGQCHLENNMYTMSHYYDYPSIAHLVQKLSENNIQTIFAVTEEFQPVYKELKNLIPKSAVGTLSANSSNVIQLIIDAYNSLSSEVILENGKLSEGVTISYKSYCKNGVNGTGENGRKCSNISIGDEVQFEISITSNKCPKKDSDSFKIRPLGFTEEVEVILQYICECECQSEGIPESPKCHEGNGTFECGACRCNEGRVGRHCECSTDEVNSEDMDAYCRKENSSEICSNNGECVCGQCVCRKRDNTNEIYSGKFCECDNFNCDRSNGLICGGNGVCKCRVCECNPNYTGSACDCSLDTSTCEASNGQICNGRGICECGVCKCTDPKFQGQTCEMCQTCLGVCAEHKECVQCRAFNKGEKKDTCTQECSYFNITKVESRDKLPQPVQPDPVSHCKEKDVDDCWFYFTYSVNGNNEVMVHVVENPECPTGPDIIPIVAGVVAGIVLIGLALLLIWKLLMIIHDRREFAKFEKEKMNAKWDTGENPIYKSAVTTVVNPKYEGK
Integrin beta-1 (Homo sapiens) + Integrin alpha-4 (Homo sapiens), sequence (P13612 whole entry, looked up): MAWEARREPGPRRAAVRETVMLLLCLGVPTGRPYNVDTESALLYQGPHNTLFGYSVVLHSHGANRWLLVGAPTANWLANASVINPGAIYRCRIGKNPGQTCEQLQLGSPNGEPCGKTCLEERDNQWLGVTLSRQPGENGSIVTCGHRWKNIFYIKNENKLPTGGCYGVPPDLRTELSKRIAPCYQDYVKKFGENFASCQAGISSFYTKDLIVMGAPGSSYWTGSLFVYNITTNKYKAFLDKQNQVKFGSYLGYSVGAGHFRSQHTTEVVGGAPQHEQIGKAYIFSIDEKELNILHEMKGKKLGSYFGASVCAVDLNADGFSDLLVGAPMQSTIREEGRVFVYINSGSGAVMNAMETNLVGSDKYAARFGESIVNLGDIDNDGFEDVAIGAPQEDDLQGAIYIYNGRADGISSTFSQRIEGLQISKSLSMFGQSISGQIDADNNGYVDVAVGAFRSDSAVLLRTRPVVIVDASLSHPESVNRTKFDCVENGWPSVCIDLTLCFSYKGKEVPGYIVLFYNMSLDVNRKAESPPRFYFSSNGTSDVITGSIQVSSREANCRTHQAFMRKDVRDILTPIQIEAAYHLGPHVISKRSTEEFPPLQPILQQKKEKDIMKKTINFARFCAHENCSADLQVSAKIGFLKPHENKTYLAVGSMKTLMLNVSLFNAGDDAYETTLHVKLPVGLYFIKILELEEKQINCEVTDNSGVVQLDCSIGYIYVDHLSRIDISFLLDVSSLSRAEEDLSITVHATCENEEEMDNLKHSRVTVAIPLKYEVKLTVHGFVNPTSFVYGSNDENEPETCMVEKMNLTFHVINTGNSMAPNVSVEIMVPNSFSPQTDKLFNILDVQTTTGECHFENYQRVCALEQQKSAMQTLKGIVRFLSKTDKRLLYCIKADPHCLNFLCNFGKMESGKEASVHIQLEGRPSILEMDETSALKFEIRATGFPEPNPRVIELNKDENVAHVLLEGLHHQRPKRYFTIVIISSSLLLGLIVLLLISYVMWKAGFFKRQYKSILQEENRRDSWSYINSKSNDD
Beta-2 adrenergic receptor (Homo sapiens), sequence (P07550 whole entry, looked up): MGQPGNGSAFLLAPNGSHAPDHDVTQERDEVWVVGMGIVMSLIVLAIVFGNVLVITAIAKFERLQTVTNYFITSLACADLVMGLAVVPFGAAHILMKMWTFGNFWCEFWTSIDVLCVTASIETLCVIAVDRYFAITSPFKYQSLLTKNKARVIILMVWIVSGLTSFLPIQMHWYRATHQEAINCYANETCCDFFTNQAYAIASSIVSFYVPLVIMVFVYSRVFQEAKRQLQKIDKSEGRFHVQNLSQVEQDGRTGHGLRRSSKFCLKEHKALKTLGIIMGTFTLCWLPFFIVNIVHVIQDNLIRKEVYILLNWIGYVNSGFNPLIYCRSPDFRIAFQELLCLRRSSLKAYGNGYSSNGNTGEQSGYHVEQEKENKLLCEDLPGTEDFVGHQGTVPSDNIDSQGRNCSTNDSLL

Nc1c2c(nc3ccccc13)CCCC2
inactive: percent of DMSO control GFP [1] 89.5% | GFP response vs DMSO [2] 112% | percent response of DMSO control [3] 99.2% | GFP response vs DMSO [4] 69.9% | vesicle binding response [5] 258% | inhibition [6] 1.61% | superoxide response (% of plate) [7] 105% | aptamer binding inhibition [8] 2% | response [9] -14.3% | inhibition [10] 3.69% | response [11] 7.21% | binding (% of control) [12] 104% | efflux inhibition (fraction of control) [13] 0.05 | inhibition [14] 11% | differentiation response [15] -5.73%
68.9%: double positive events [5]

C[C@]12CC[C@@H]3c4ccc(OS(=O)(=O)O)cc4CC[C@H]3[C@@H]1CCC2=O
inactive: percent of DMSO control GFP [1] 90.6% | GFP response vs DMSO [2] 120% | percent response of DMSO control [3] 96.6% | GFP response vs DMSO [4] 79.2% | vesicle binding response [5] 292% | inhibition [6] 5.49% | superoxide response (% of plate) [7] 95.8% | aptamer binding inhibition [8] -3% | response [9] 0.04% | inhibition [10] -3.24% | response [11] 3.54% | binding (% of control) [12] 104% | efflux inhibition (fraction of control) [13] -0.24 | inhibition [14] 11% | differentiation response [15] 6.55%
73.4%: double positive events [5]

Cc1c(OC(=O)CNC(=O)OC(C)(C)C)ccc2c3c(c(=O)oc12)CCC3
inactive: percent of DMSO control GFP [1] 93.3% | GFP response vs DMSO [2] 123% | percent response of DMSO control [3] 90% | GFP response vs DMSO [4] 80.3% | vesicle binding response [5] 210% | inhibition [6] 9.37% | superoxide response (% of plate) [7] 101% | aptamer binding inhibition [8] -1% | response [9] -1.96% | inhibition [10] 4.15% | response [11] 0.35% | binding (% of control) [12] 107% | efflux inhibition (fraction of control) [13] 0.01 | inhibition [14] 1% | differentiation response [15] 0%
60.3%: double positive events [5]

COc1cc2c(cc1OC)C(Cc1ccc(O)cc1)N(C)CC2 (centres undefined)
inactive: percent of DMSO control GFP [1] 99% | GFP response vs DMSO [2] 127% | percent response of DMSO control [3] 108% | GFP response vs DMSO [4] 80.9% | vesicle binding response [5] 289% | inhibition [6] 8.4% | superoxide response (% of plate) [7] 104% | aptamer binding inhibition [8] 4% | response [9] -6.53% | inhibition [10] 2.93% | response [11] 0.76% | binding (% of control) [12] 108% | efflux inhibition (fraction of control) [13] 0.27 | inhibition [14] 8% | differentiation response [15] 2.46%
56%: double positive events [5]

CCCNC(=O)NS(=O)(=O)c1ccc(Cl)cc1
48%: double positive events [5]
inactive: percent of DMSO control GFP [1] 98.2% | GFP response vs DMSO [2] 104% | percent response of DMSO control [3] 97.1% | GFP response vs DMSO [4] 101% | GFP response, % of DMSO [16] 103% | inhibition [6] 1.12% | superoxide response (% of plate) [7] 99.1% | aptamer binding inhibition [8] 2% | response [9] -4.85% | inhibition [10] 11.1% | response [11] -3.28% | binding (% of control) [12] 102% | efflux inhibition (fraction of control) [13] -0.02 | inhibition [14] 2% | differentiation response [15] 8.02%

C[N+](C)(C)CCOP(=O)(O)OP(=O)([O-])OC[C@H]1O[C@@H](n2ccc(N)nc2=O)[C@H](O)[C@@H]1O
inactive: percent of DMSO control GFP [1] 101% | GFP response vs DMSO [2] 113% | percent response of DMSO control [3] 112% | GFP response vs DMSO [4] 82% | GFP response, % of DMSO [16] 102% | inhibition [6] -12.9% | superoxide response (% of plate) [7] 89.1% | aptamer binding inhibition [8] 2% | response [9] 3.17% | inhibition [10] -4.05% | response [11] -1.87% | binding (% of control) [12] 101% | efflux inhibition (fraction of control) [13] -0.17 | inhibition [14] 10% | differentiation response [15] -7.37%
68.8%: double positive events [5]

CC1(C)CC(=O)C(C(=O)CCCCC(=O)C2C(=O)CC(C)(C)CC2=O)C(=O)C1
76%: double positive events [5]
inactive: percent of DMSO control GFP [1] 105% | GFP response vs DMSO [2] 114% | percent response of DMSO control [3] 112% | GFP response vs DMSO [4] 91.3% | vesicle binding response [5] 197% | inhibition [6] -6.15% | superoxide response (% of plate) [7] 97.2% | aptamer binding inhibition [8] -1% | response [9] -2.15% | inhibition [10] -8.71% | response [11] -8.22% | binding (% of control) [12] 114% | efflux inhibition (fraction of control) [13] -0.24 | inhibition [14] 14% | differentiation response [15] -2.46%

O=c1[nH]c(=O)n([C@H]2C[C@H](O)[C@@H](CO)O2)cc1F
inactive: percent of DMSO control GFP [1] 91.1% | percent response of DMSO control [3] 101% | GFP response vs DMSO [4] 93.5% | GFP response vs DMSO [17] 98.6% | GFP response relative to DMSO [18] 97.3% | GFP response vs DMSO [19] 101% | GFP response, % of DMSO [20] 93.4% | vesicle binding response [5] 155% | inhibition [6] 4.52% | superoxide response (% of plate) [7] 94.8% | aptamer binding inhibition [8] 9% | response [9] -2.6% | inhibition [10] 1.52% | response [11] -0.54% | binding (% of control) [12] 98% | efflux inhibition (fraction of control) [13] -0.38 | inhibition [14] 11% | differentiation response [15] -5.73%
97.8%: GFP response vs DMSO [17, 21]
96.6%: GFP response relative to DMSO ([18]; measured here: daughter cell gate response)
99.2%: GFP response vs DMSO [17, 22]
active: GFP response vs DMSO [2] 142%
72.9%: double positive events [5]
93.7%: GFP response, % of DMSO [20, 21] | GFP response, % of DMSO [20, 22]
97.2%: GFP response relative to DMSO ([18]; measured here: mother cell gate response)

OC[C@H]1O[C@@H](n2cnc3c(Nc4ccccc4)ncnc32)[C@H](O)[C@@H]1O
62.8%: double positive events [5]
inactive: percent of DMSO control GFP [1] 92.4% | GFP response vs DMSO [2] 118% | percent response of DMSO control [3] 112% | GFP response vs DMSO [4] 73.2% | vesicle binding response [5] 139% | inhibition [6] -9.06% | superoxide response (% of plate) [7] 110% | aptamer binding inhibition [8] 1% | response [9] -8.38% | inhibition [10] -2.59% | response [11] -0.49% | binding (% of control) [12] 103% | efflux inhibition (fraction of control) [13] 0.3 | inhibition [14] 10% | differentiation response [15] 2.46%

— PubChem BioAssay
